Data from the supplement of paper PMC11732987, “Enantioselective OTUD7B fragment discovery through chemoproteomics screening and high-throughput optimisation” (Communications Chemistry, 2025).

Tests used:
Experiment in all cases: log2 ratio of Biotin-Ahx-Ub-VS probe labelling (fragment/DMSO); higher = less target engagement (more negative = stronger competition), active = hit call of the paper (q ≤ 0.05, log2 ratio ≤ -1)
Settings in all cases: compound concentration: 200 uM; treatment time: 3 h
USP42 = target: T1, USP42 (UniProt Q9H9J4)
T1 sequence (whole entry): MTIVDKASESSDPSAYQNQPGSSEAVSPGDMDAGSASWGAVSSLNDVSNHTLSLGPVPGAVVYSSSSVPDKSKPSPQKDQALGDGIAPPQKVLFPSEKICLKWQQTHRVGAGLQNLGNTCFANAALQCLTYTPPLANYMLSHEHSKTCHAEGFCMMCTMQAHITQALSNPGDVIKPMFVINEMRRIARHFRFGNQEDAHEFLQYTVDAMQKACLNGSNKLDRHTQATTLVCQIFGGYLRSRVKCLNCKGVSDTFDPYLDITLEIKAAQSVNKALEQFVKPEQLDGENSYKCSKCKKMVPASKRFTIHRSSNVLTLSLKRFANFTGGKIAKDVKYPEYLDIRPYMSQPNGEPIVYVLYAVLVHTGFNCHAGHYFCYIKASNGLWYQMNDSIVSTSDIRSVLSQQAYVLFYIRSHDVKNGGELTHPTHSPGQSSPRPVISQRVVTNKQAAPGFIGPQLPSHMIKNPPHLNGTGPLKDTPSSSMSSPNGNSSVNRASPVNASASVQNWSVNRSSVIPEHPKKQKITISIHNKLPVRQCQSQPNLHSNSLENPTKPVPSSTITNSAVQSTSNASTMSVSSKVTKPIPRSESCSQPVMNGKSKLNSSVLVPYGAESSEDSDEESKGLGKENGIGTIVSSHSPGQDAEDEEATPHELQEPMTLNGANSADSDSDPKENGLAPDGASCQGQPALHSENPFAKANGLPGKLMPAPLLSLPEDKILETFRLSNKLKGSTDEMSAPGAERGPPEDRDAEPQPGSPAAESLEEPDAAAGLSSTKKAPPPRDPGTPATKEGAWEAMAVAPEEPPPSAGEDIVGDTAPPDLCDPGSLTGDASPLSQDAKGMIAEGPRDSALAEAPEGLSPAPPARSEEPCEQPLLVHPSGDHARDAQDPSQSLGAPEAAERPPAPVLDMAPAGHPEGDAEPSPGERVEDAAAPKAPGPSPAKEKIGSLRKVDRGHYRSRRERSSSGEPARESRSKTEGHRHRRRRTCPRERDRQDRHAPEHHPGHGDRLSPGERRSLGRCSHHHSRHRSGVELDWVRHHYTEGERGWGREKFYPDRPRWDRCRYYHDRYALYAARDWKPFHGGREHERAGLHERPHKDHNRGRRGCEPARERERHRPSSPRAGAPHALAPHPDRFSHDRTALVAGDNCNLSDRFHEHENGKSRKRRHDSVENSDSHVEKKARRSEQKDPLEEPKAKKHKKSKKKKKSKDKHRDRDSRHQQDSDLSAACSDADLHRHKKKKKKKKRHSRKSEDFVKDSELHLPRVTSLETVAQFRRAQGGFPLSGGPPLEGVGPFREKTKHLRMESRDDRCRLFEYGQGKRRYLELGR
How it was run: (§1)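 Global-median-normalised Spectronaut label-free quantities were compared by unpaired t-test, and values are average log2 ratios of fragment over vehicle. Only proteins with ≥2 unique peptides were used. HEK293T lysate (495 µg per sample) was treated in triplicate with fragment at 200 µM or vehicle for 3 h and then with Biotin-Ahx-Ub-VS at 0.5 µM final for 1 h. Labelled DUBs were then NeutrAvidin-enriched, digested with LysC and trypsin, and run by diaPASEF LC-MS/MS.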

USP46 = USP46 (UniProt P62068)
How it was run: as §1

USP47 = target: T2, USP47 (UniProt Q96K76)
T2 sequence (whole entry): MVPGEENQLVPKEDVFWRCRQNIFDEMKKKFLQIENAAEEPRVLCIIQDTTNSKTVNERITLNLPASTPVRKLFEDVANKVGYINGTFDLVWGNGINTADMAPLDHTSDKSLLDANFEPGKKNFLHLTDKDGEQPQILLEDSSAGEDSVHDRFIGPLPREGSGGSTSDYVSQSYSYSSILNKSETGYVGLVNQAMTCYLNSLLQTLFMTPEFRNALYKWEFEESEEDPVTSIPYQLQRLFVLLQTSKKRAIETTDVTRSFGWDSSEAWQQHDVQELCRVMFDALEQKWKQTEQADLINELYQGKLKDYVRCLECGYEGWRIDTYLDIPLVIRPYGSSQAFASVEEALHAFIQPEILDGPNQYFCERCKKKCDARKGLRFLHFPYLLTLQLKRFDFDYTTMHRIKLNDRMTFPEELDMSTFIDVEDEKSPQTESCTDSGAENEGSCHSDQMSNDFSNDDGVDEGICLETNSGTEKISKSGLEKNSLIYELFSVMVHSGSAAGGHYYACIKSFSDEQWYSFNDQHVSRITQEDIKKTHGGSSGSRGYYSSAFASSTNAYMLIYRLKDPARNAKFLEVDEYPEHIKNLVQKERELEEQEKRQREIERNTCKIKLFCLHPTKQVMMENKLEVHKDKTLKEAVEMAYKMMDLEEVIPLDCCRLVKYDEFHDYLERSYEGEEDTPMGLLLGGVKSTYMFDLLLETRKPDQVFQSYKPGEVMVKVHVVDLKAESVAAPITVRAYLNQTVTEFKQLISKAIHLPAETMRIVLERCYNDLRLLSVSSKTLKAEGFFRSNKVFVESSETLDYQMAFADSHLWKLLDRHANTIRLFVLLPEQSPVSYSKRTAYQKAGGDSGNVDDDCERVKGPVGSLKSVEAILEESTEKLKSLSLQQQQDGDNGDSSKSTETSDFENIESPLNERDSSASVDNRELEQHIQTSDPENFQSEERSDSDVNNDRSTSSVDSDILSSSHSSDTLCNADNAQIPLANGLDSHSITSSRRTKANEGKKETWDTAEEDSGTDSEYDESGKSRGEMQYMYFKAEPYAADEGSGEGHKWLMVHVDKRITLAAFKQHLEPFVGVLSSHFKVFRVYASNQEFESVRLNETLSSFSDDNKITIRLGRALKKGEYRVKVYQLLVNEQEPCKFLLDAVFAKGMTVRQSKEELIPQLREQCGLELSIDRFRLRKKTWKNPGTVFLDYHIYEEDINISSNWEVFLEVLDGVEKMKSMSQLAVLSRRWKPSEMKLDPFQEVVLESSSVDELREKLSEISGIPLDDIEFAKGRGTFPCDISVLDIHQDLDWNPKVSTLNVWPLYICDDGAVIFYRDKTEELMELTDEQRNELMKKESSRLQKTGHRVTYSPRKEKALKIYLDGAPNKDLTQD
How it was run: as §1

USP48 = target: T3, USP48 (UniProt Q86UV5)
T3 sequence (whole entry): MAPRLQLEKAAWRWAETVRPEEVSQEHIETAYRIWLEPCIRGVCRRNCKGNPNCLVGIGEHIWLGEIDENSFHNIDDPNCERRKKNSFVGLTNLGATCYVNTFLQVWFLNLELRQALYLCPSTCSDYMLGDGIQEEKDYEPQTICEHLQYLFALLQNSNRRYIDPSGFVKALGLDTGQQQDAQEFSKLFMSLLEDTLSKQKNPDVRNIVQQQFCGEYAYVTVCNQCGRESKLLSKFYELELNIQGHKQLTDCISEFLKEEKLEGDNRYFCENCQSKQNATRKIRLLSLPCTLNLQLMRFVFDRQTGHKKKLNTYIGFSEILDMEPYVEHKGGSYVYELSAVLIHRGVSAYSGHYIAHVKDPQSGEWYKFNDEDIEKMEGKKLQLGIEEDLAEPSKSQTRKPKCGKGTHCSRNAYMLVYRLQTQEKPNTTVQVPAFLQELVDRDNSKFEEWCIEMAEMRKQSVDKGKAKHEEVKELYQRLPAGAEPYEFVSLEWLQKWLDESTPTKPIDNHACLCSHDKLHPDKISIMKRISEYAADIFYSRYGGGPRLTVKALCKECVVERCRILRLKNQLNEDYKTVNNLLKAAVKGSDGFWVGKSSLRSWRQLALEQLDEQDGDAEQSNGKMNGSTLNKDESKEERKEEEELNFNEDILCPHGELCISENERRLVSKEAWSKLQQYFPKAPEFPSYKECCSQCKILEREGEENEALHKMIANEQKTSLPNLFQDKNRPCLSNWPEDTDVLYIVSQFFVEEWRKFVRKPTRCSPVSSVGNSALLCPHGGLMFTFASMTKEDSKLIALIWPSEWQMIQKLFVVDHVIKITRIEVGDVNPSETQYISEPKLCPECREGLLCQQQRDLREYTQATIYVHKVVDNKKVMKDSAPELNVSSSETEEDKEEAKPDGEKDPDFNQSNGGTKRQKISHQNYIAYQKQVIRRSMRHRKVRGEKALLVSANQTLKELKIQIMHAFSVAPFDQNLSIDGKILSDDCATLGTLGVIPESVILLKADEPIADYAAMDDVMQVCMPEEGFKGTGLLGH
How it was run: as §1

USP5 = target: T4, USP5 (UniProt P45974)
T4 sequence (whole entry): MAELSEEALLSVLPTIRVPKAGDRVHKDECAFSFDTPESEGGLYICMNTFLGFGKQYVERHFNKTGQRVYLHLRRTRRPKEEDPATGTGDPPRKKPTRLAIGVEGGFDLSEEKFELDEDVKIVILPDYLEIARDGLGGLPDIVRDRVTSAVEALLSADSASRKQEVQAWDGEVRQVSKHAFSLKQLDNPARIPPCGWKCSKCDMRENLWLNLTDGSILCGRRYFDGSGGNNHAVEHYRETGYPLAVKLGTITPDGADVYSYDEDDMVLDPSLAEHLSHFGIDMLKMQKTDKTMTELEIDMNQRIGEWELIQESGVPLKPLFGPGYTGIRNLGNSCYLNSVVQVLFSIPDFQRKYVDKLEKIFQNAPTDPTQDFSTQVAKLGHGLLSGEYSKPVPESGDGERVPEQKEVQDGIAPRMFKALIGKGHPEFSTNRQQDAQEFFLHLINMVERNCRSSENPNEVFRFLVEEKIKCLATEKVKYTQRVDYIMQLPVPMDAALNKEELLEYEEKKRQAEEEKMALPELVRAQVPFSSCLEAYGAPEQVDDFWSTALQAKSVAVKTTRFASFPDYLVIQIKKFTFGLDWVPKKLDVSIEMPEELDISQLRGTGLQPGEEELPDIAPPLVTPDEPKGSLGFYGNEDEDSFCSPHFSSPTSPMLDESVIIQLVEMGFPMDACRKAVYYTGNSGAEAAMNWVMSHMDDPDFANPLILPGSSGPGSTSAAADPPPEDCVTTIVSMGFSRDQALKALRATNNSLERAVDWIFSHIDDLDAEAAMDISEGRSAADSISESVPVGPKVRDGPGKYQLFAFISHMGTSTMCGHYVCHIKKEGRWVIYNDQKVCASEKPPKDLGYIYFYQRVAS
How it was run: as §1

USP54 = USP54 (UniProt Q70EL1)
How it was run: as §1

USP7 = USP7 (UniProt Q93009)
How it was run: as §1

USP8 = target: T5, USP8 (UniProt P40818)
T5 sequence (whole entry): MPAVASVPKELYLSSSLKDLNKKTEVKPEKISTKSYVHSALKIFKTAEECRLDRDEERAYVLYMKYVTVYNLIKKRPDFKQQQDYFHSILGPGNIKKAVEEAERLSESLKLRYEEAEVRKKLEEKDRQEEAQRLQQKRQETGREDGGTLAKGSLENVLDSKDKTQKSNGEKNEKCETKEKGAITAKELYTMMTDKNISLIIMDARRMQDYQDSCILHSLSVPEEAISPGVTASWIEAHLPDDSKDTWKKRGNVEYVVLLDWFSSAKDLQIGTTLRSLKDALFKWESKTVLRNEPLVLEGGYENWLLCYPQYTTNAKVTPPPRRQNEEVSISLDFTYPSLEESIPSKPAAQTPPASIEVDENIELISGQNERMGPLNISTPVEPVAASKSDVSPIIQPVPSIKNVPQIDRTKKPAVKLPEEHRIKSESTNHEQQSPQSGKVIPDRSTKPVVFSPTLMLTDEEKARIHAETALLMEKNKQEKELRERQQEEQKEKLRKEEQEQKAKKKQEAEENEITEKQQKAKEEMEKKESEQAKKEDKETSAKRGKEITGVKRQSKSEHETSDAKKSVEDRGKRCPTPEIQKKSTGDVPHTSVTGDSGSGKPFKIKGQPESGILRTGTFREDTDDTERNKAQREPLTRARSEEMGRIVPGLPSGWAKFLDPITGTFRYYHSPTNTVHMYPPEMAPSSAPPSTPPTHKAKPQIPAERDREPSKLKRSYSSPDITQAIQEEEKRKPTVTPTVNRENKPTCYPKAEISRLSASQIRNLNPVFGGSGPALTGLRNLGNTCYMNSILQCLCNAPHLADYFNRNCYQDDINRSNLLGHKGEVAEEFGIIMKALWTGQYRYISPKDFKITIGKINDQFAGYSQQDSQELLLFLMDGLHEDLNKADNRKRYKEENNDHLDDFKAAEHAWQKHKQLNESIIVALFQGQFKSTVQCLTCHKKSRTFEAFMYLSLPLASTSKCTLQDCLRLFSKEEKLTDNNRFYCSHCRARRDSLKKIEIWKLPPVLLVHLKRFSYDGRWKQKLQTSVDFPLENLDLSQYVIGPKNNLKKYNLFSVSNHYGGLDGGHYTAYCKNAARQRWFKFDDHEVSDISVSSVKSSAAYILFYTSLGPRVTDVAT
How it was run: as §1

USP9X = USP9X (UniProt Q93008)
How it was run: as §1

UniProt O00487 = target: UniProt O00487
How it was run: as §1

Measured: log2 ratio of Biotin-Ahx-Ub-VS probe labelling

Sequence of USP9X (Q93008 whole entry): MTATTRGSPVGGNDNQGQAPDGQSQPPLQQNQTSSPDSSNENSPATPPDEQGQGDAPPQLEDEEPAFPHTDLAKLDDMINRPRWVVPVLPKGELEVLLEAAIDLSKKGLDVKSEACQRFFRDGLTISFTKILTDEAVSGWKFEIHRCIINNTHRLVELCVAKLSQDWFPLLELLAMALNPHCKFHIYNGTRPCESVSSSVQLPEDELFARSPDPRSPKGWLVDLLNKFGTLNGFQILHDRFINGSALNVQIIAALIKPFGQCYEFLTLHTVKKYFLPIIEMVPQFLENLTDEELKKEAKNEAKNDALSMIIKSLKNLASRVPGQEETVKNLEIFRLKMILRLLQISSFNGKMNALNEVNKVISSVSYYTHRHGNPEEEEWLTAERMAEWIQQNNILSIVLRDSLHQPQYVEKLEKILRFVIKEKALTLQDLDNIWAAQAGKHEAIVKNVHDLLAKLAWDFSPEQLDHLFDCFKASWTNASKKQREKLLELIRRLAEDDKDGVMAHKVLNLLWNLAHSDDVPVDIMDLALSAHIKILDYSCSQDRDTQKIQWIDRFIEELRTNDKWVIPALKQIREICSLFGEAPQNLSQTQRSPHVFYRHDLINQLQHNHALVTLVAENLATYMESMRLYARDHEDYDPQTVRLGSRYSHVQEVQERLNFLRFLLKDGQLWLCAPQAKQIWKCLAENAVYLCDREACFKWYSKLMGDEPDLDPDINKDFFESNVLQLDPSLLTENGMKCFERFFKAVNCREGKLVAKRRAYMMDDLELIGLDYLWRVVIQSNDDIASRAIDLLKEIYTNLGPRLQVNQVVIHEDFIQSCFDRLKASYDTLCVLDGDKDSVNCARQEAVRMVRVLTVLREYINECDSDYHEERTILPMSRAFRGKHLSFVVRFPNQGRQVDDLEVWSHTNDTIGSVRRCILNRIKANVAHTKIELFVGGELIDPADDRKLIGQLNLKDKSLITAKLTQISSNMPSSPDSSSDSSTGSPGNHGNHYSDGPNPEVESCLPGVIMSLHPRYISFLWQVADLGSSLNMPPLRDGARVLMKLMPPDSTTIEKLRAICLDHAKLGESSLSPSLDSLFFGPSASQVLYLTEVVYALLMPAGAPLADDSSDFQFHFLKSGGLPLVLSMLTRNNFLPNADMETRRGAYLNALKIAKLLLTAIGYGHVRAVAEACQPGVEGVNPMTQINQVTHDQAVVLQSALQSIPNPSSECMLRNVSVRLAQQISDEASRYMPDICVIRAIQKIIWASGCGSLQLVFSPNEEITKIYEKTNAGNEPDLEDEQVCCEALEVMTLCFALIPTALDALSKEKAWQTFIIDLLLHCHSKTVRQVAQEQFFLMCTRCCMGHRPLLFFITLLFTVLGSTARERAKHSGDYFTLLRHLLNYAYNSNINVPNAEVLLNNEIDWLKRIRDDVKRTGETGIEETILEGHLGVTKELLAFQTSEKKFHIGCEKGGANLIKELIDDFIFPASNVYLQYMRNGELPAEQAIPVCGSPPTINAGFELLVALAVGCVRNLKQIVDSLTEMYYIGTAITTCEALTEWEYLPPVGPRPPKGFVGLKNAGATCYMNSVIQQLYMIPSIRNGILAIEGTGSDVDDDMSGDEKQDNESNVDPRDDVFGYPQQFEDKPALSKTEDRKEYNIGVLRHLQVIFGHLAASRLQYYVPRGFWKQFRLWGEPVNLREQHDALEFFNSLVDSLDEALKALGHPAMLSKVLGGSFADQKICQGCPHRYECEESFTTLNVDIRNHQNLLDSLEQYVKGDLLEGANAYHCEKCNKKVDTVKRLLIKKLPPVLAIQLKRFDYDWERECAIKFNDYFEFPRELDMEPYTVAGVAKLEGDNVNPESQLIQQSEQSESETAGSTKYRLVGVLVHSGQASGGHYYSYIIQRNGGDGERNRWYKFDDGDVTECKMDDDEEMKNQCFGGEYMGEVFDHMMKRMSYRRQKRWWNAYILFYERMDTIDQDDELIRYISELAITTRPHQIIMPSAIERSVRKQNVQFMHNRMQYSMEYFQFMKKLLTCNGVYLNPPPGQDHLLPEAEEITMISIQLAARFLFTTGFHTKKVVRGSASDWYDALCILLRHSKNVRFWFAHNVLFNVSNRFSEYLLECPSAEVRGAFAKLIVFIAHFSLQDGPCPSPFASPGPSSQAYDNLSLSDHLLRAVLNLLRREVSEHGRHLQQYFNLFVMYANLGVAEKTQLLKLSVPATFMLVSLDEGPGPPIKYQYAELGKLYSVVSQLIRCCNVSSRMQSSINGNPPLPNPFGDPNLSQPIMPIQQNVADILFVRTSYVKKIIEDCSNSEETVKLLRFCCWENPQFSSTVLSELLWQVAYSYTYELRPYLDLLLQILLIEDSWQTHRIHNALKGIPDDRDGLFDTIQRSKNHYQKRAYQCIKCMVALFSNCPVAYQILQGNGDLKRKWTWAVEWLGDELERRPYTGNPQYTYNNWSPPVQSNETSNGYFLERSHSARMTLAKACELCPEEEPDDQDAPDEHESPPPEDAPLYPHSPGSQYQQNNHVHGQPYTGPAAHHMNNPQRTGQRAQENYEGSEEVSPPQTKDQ
Sequence of UniProt O00487 (O00487 whole entry): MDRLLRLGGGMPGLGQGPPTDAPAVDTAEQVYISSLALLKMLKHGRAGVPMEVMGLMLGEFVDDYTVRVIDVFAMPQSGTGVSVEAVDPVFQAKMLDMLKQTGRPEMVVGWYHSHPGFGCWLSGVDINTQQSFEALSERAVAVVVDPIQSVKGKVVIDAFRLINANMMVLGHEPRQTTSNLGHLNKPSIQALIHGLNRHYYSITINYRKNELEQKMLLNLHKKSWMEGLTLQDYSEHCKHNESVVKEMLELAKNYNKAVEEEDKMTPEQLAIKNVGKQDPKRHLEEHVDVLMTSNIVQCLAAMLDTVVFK
Sequence of USP46 (P62068 whole entry): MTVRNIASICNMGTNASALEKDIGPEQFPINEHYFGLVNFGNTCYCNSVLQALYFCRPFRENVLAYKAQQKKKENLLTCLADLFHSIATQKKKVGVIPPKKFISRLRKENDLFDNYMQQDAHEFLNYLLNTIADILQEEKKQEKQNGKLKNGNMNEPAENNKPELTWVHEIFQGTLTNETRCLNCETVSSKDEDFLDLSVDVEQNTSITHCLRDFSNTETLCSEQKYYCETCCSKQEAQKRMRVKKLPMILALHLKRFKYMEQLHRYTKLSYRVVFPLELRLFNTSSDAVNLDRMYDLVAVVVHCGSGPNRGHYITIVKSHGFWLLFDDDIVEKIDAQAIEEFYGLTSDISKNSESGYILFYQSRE
Sequence of USP7 (Q93009 whole entry, looked up): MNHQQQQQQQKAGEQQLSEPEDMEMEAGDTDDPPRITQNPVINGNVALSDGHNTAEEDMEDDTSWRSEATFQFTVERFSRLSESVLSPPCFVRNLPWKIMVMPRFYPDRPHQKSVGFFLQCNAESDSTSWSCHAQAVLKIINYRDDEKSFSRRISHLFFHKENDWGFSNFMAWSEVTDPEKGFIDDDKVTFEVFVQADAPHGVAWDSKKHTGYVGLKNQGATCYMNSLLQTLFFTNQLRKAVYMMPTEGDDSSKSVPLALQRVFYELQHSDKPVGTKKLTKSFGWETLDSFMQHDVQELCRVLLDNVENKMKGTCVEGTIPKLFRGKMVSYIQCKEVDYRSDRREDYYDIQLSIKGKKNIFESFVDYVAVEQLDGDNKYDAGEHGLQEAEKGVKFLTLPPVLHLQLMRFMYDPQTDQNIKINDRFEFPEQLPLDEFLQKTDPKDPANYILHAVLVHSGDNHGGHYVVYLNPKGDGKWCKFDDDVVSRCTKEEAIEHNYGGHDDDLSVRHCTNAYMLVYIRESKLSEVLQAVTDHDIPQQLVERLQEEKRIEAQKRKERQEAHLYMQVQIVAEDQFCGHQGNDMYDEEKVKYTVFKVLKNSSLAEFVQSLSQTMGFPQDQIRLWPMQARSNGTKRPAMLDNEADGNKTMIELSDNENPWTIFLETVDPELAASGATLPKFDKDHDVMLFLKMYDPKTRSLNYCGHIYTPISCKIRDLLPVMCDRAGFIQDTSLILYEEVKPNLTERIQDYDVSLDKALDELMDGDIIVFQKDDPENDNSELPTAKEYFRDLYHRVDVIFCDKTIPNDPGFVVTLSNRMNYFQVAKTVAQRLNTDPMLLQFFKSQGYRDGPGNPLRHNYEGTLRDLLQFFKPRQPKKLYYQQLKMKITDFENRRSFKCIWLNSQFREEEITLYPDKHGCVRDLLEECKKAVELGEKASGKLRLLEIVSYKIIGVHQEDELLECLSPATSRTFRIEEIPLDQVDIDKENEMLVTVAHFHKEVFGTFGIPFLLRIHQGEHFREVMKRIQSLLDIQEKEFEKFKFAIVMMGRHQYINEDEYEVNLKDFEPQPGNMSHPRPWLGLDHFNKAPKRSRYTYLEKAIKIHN

Cc1ccc(C)c(Oc2ccc(CNC(=O)CCl)cn2)c1.Cl
inactive: USP42 -0.119 | USP46 0.00613 | USP47 -0.424 | USP48 -0.619 | USP5 -0.165 | USP54 0.136 | USP7 -0.376 | USP8 -0.519 | USP9X -0.677 | UniProt O00487 -0.0677

O=C(CCl)N1CCCN(C(=O)c2ccc(Cl)cc2)CC1
inactive: USP42 -0.0422 | USP46 -0.129 | USP47 -0.76 | USP5 0.0155 | USP54 0.842 | USP8 -0.354 | USP9X -0.318 | UniProt O00487 0.0259
active: USP48 -1.16 | USP7 -1.18
